Results: PubChem BioAssay AID540257 (Southern Research Specialized Biocontainment Screening …, 2011)
The campaign covered roughly 1,800 compounds. About 15 (0.8%) were called active. No rule for the calls is given here. A selection follows. Results with a measured potency or affinity are listed apart.

Experiment: antiviral activity against H1N1 influenza, dose response, cell-based, strain KY136 (AID 540257)
Conditions: H1N1 KY136 influenza antiviral cell assay, % inhibition; series mostly up to 40 µM

Row | Compound | outcome
1 | O=C(Nc1cccc(Cl)c1)c1cc(N=Nc2ccc([N+](=O)[O-])cc2Cl)ccc1O | inactive
2 | CC(=O)N1CCC(N(CCCOC(C)C)C(=O)Nc2ccc(Cl)cc2)CC1 | inactive
3 | CCOC(=O)c1c(C2CC2)csc1NC(=O)COC(=O)c1ccc[n+]([O-])c1 | inactive
4 | COCc1cc(=O)[nH]c(Nc2nc3ccccc3o2)n1 | inactive
5 | O=[N+]([O-])c1ccc(O)c(/C=N/Nc2nn[nH]n2)c1 | inactive
6 | Cc1ccc(C(=O)Nc2nc(-c3ccccn3)cs2)o1 | inactive
7 | COc1ccc(CC(=O)N2N=C(C)CC2(O)c2cccnc2)cc1OC (configuration not stated) | inactive
8 | CCOc1ccc(OCCOCCn2ccnc2)cc1 | inactive
9 | Cc1ccc(S(=O)(=O)N2CCN(C(=O)c3ccc(N4CCCC4)c([N+](=O)[O-])c3)CC2)cc1 | inactive
10 | COc1ccc(CNC(=O)Cn2ccc([N+](=O)[O-])n2)cc1OC | inactive
11 | CCN(C(C)=O)c1cnc(C=NNC(N)=S)c2ccccc12 | inactive
12 | Cc1cc2ncn(C(=O)c3c(-c4ccccc4Cl)noc3C)c2cc1C | inactive
13 | Oc1c(C(Nc2ccccn2)c2ccccn2)ccc2cccnc12 (configuration not stated) | inactive
14 | COc1ccc(N2CCN(CCNC(=O)Nc3ccc([N+](=O)[O-])cc3OC)CC2)cc1 | inactive
15 | CCOc1ccc(N=Cc2c(O)cc(C)oc2=O)cc1 | inactive
16 | CN(C)c1ccc(N=Nc2ccccc2C(=O)OCC(=O)N(C)c2ccccc2)cc1 | inactive
17 | NC(=O)NC(=O)CC1S/C(=N/N=C2\CSC(=O)N2)NC1=O (configuration not stated) | inactive
18 | CC(=O)Oc1ccc(NC(=O)Cc2ccccc2)cc1 | inactive
19 | COc1ccc2cc3c(N)nn(C(=O)Cc4ccccc4OC)c3nc2c1 | inactive
20 | CN(C)c1ccc(CN2CC=C(c3ccc(F)cc3)CC2)cc1 | inactive
21 | CC(NS(C)(=O)=O)C(c1cccs1)N1CCN(c2ccccc2)CC1 (configuration not stated) | inactive

Row | Compound | outcome
22 | Cc1ccccc1NC(=S)N/N=C/c1ccc(O)cc1O | inactive
23 | O=C(N/N=C/c1ccco1)Nc1ccccc1 | inactive
24 | COc1ccc(C2C3=C(CC(C)(C)CC3=O)Oc3ncn(Cc4ccco4)c(=N)c32)cc1 (configuration not stated) | inactive
25 | Cc1ccccc1CNC(=O)CCC(=O)N1CCOc2ccc(Cl)cc21 | inactive
26 | CCC(C)NC(=O)CN1C(=O)COc2ccc(S(=O)(=O)N3CCOCC3)cc21 (configuration not stated) | inactive
27 | CS(=O)(=O)N1CCC(Oc2cccc(C(=O)NCCCC3CCCC3)c2)CC1 | inactive
28 | CC(/C=C/c1ccccc1)=N\NC(=O)Cn1nc(C)cc1C | inactive
29 | O=C(Cn1c(=O)c(C(F)(F)F)nc2ccccc21)N1CCC2(CC1)OCCO2 | inactive
30 | Cc1cccn2c(=O)c(C=C(C#N)C#N)c(N3CCN(c4ccccc4)CC3)nc12 | inactive
31 | CCCCN1C(=O)NC2NC(=O)NC21 (configuration not stated) | inactive
32 | CC(C)C(C(=O)Nc1ccccc1F)N1C(=O)c2ccccc2C1=O (configuration not stated) | inactive
33 | O=C(Nc1ccccc1)c1ccc[n+](Cc2ccc([N+](=O)[O-])cc2)c1 | inactive
34 | O=C1C(NS(=O)(=O)c2cccs2)=C(N2CCN(c3ccccc3)CC2)C(=O)c2ccccc21 | inactive
35 | Fc1cccc(Nc2ncnc3c2cnn3-c2ccccc2)c1 | inactive
36 | O=C1c2ccccc2C(=O)c2c1cccc2N1CCOCC1 | inactive
37 | O=C(N/N=C/C1C(=O)NC(=S)N(c2ccccc2)C1=O)c1cc(Br)c(O)c(Br)c1 (configuration not stated) | inactive
38 | CCOC(=O)c1sc(NC(=O)c2ccc3ncsc3c2)nc1C | inactive
39 | O=[N+]([O-])c1cc(Br)c2nsnc2c1N1CCOCC1 | inactive
40 | CCOC(=O)CC(NS(=O)(=O)c1ccc(NC(C)=O)cc1)c1ccc(OCC)cc1 (configuration not stated) | inactive
41 | CN(C)c1ccc(C=c2c3ccccc3n3c2c2c([n+]3C)CCCC2)cc1 | inactive
42 | O=C(NC1CC1)C(=O)c1c(-c2ccccc2)[nH]c2ccccc12 | inactive

Row | Compound | outcome
43 | Cc1nn(Cc2ccccc2)c(C)c1N | inactive
44 | S=c1sscc1-c1ccccc1 | inactive
45 | COc1ccc(/C=C/C(=O)OCC(=O)NCCc2ccccc2)c(OC)c1 | inactive
46 | COc1ccc(S(=O)(=O)N2CCOCC2)cc1NC(=O)CN1CCN(C)CC1 | inactive
47 | COc1ccc(CSC2=NCCN2)cc1Cl | inactive
48 | C=CCn1c(N)c(C(=O)NCCC2=CCCCC2)sc1=S | inactive
49 | O=C(CN1C(=O)c2cccc3cccc(c23)C1=O)N1CCN(Cc2ccc3c(c2)OCO3)CC1 | inactive
50 | CCCn1nc([N+](=O)[O-])c(C(C#N)c2nc3ccccc3s2)c(Cl)c1=O (configuration not stated) | inactive
51 | Cc1c(N2C(=O)/C(=C/c3ccccc3)SC2=S)c(=O)n(-c2ccccc2)n1C | inactive
52 | O=C(NCCN1CCOCC1)c1cc2sccc2n1Cc1ccc(Cl)cc1 | inactive
53 | CCOC(=O)CCSCC(=O)Nc1nnc(C)s1 | inactive
54 | O=C(CSc1ccccc1)Nc1nnc(/C=C/c2ccccc2)s1 | inactive
55 | Cc1nc(CNS(=O)(=O)c2ccc3ccccc3c2)cs1 | inactive
56 | CCc1nccn1C(=O)c1cnn2c(C(F)F)cc(-c3ccc(C)cc3)nc12 | inactive
57 | Cc1c(N/N=C(\C#N)C(=O)c2ccccc2)c(=O)n(-c2ccccc2)n1C | inactive
58 | COc1ccc2sc(NC(=O)c3ccco3)nc2c1 | inactive
59 | CCCc1ccc2oc(C(=O)NCc3nnc(C)o3)c(C)c2c1 | inactive
60 | O=C(N/N=C/c1cc(Br)c(O)c(Br)c1O)c1cccnc1 | inactive
61 | CCn1c(C(C)NC(=O)c2cccc(C)c2)nc2ccccc21 (configuration not stated) | inactive
62 | COc1ccc(C(CCNCc2ccc(N(C)C)cc2)C(C)C)cc1 (configuration not stated) | inactive
